This passage reports Potency results from PubChem BioAssay AID686979 (National Center for Advancing Translational Sciences (NCATS), 2013).

The campaign covered roughly 420,000 compounds. About 50,000 (12%) were called active. A call without a number means that no potency is given here. Another 26% or so got no clear call; they are omitted. The call rests on the fitted dose curve; in most records, active means well fitted inhibition curve with a large enough effect; inconclusive means small, poorly fitted or top-dose-only effect; inactive means flat fitted curve, though single readings scatter. For the sample, actives were picked, then their nearest neighbours and some compounds at random.
Potency means the concentration at half of the fitted maximal effect.

This test in a line: qHTS for Inhibitors of human tyrosyl-DNA phosphodiesterase 1 (TDP1): qHTS in cells in presence of CPT. Further: nearly all actives have a fitted effect of over 55% in size. As to conditions: chicken DT40 Tdp1-/-;hTDP1 cells + 20 nM CPT, ATP luminescence, 48 h; series mostly up to 46.2 µM. In short, it runs like this: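 Chicken DT40 Tdp1-/- cells complemented with human TDP1, 400 cells/well, exposed to compounds plus 20 nM camptothecin for at least 48 h at 37 C; viability read as ATP content by CellTiter-Glo luminescence.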
For the molecule `CC1(C(=O)NCc2ccccc2)CSCC(=O)N1CCCN1CCOCC1` (configuration not stated), the Potency entry was “inactive”.
The value for `Cc1ccc(S(=O)(=O)NC[C@H]2O[C@@H](n3cnc4c(N)ncnc43)[C@H](O)[C@@H]2O)s1` was “inactive”; that for `C/C(=N/NC(=O)CC(=O)N/N=C(\C)c1ccc([N+](=O)[O-])cc1)c1ccc([N+](=O)[O-])cc1` was “inactive”; that for `O=C(Nc1ccc(N2CCOCC2)cc1)c1cccc(S(=O)(=O)N2CCOCC2)c1` was “inactive”.
To `Cc1ccnc(NC(=O)c2ccoc2C)c1` belongs “inactive”; to `Cn1c(N)c(C(=O)COC(=O)c2ccc3ccccc3c2)c(=O)n(C)c1=O`, “inactive”; to `CCCC(CNC(=O)COC(=O)C1=NNC(=O)CC1)c1ccc(Cl)cc1Cl` (configuration not stated), “inactive”.
To `Cc1cc(=O)n2nc(N3CCCC(C(=O)NCc4cccc(Cl)c4)C3)sc2n1` (configuration not stated) belongs “inactive”; to `COc1cccc(-n2c(SCC(=O)c3c[nH]c4ccccc34)nc3ccccc3c2=O)c1`, 20.6 µM (active).
Consider `CCOc1ccc(NC(=O)c2ccc(CSc3nnnn3C)cc2)cc1`, for which the Potency result is “inactive”.
The value for `O=C1NC(=O)C(CCc2ccccc2)(c2ccccc2)N1` (configuration not stated) was “inactive”.
To `COc1cc2c(cc1OC)C(C)N(S(=O)(=O)c1cnc(Cl)c(Cl)c1)CC2` (configuration not stated) belongs “inactive”; to `O=C(Nc1n[nH]c(C(F)(F)F)n1)c1cccs1`, “inactive”; to `COc1cc(C(=O)N2CCOC23CCN(Cc2ccccc2)CC3)cc(OC)c1OC`, “inactive”.
Take `Cc1ccc(S(=O)(=O)n2cnc3ccccc32)c(C)c1`: the Potency entry is “inactive”.
The value for `CCc1nnc(NC(=O)C2CCN(C(=O)c3ccccc3C)CC2)s1` was “inactive”.
Take `O=C(CSc1nc2ccccc2c(=O)n1CCCO)N1CCc2ccccc21`: the Potency entry is “inactive”.
For `CNC(=O)c1ccc(CN(C)C(=O)c2cc(C3CC3)nc3c2cnn3C(C)C)cc1`, the Potency entry is “inactive”.
To `O=C(COC(=O)c1c2c(nc3ccccc13)CCCC2)c1ccc(Br)s1` belongs 8.2 µM (active).
As to `CCCCC(O)C1=C[N+](=O)CC=C1` (configuration not stated), the Potency result was “inactive”.
The value for `O=C(N/N=C/c1ccc(OCc2ccccc2)cc1)c1ccc(O)cc1` was “inactive”; that for `OCC(O)CN(c1ccccc1)c1ccccc1` (configuration not stated) was “inactive”; that for `COc1ccc(C(=O)Cc2cnn(-c3ccccc3)c2)c(O)c1` was “inactive”.
For `Cc1ccc(S(=O)(=O)Nc2ccc3c(c2)C(=O)N([C@H](C)CO)C[C@@H](C)[C@@H](CN(C)C(=O)Nc2cccc4ccccc24)O3)cc1`, the Potency is 20.6 µM (active).
The value for `COc1ccc(-c2cc(C(=O)NC(Cc3c[nH]c4ccccc34)C(=O)O)c(C)o2)cc1OC` (configuration not stated) was 29.1 µM (active); that for `CCCCn1c(N)c(N(Cc2ccccc2OC)C(=O)COc2cc(C)ccc2Cl)c(=O)[nH]c1=O` was “inactive”.
To `COc1ccc(C(=O)N2CCCC(C(=O)c3ccccc3OC)C2)cc1OC` (configuration not stated) belongs “inactive”.
The value for `Cc1ccccc1-c1nc2cc(NC(=O)c3cccc(OCCC(C)C)c3)ccc2o1` was 23.1 µM (active); that for `O=S(=O)(c1ccc(Br)c2ccccc12)N1CCOCC1` was “inactive”; that for `CC(=O)C[C@@H]1OC[C@H](C)N1S(=O)(=O)c1ccc(C)cc1` was “inactive”.
On to `O=S1(=O)C=C(SCCN2CCCC2)c2ccccc21`, for which the Potency result was “inactive”.
To `CCCc1nc2c(c(=O)c3ccccc3n2C)c(=O)n1C1CCCCCC1` belongs 18.4 µM (active).
The value for `CCSc1ncc(Cl)c(C(=O)Nc2cc(C)ccc2C)n1` was “inactive”; that for `CSc1ccc(CNC(=O)C2(C)CCCN2C)cc1` (configuration not stated) was “inactive”.
To `CN(Cc1nc(-c2cnccn2)no1)Cc1n[nH]c2c1CCCCC2` belongs “inactive”; to `CCOc1c(OC)cc(C2C(C#N)=C(N)Oc3n[nH]c(-c4ccncc4)c32)cc1OC` (configuration not stated), “inactive”.
`Cc1c(CCC(=O)N[C@@H](CC(C)C)C(=O)O)c(=O)oc2c(C)c3oc4c(c3cc12)CCCC4`: the Potency result was “inactive”.
In the case of `CN(C(=O)CSc1nnc(-c2n[nH]c3ccccc23)o1)c1ccccc1`, the Potency entry was “inactive”.
The value for `CN(NC(=O)c1ccccc1F)c1nc(C(F)(F)F)nc2ccccc12` was 0.206 µM (active).
To `CCOC(=O)N1CCN(C(=O)C2CCN(S(=O)(=O)c3cc(Cl)ccc3OCC)CC2)CC1` belongs “inactive”.
As for `CCS(=O)(=O)N1Cc2ccccc2CC1C(=O)Nc1nc2ccc(F)cc2s1` (configuration not stated), the Potency result was “inactive”.
To `C=CCNc1scc(-c2ccccc2)[n+]1CC=C` belongs “inactive”.
The value for `C[C@H](NC(=O)c1nc[nH]c1C(=O)NCC(=O)OC(C)(C)C)C(=O)OCc1ccccc1` was “inactive”; that for `O=C(c1cc(C2CCCCN2S(=O)(=O)c2ccccc2)on1)N1CCOCC1` (configuration not stated) was “inactive”.
The value for `CC(C)(C)NC(=O)NC(=O)CN1CCC(Cc2ccccc2)CC1` was “inactive”.
For `O=C1c2ccccc2C(c2nc3ccccc3[nH]2)N1c1ccccc1` (configuration not stated), the Potency entry is “inactive”.
The value for `Cc1ccc(S(=O)(=O)N2CCOCC2)cc1NC(=O)COC(=O)c1cnccn1` was “inactive”; that for `Cc1cccc(C)c1OCC(=O)NC(Cc1c[nH]c2ccccc12)C(=O)O` (configuration not stated) was “inactive”; that for `c1csc(-c2cn3c(n2)SCC3)c1` was “inactive”.
The value for `Cc1cc(C)cc(NS(=O)(=O)c2ccc3[nH]cc(C(=O)N4CCCCC4)c(=O)c3c2)c1` was “inactive”; that for `O=C(NCc1ccccc1Cl)C1CCC(CNc2c(N3CCCCC3)c(=O)c2=O)CC1` (configuration not stated) was “inactive”; that for `COC(=O)c1sc(NC(=O)c2ccc(OC)cc2OC)nc1C` was “inactive”.
With `Cn1c(N)c(C(=O)COC(=O)/C=C/c2cccc(C(F)(F)F)c2)c(=O)n(C)c1=O`, the Potency entry was “inactive”.
The value for `CC(CCn1cccn1)NC(=O)CCc1nnc(CCc2ccccc2)o1` (configuration not stated) was “inactive”; that for `CC(=O)c1cccc(NC(=O)c2ccncc2)c1` was “inactive”.
Regarding `OC[C@H]1O[C@@H](c2nc(-c3nc(-c4ccc(F)cc4)no3)cs2)[C@H](O)[C@@H](O)[C@H]1O`, the Potency result is “inactive”.
The value for `Cc1nc2ccc(C(=O)N(C)CC3CCCN(CCc4ccc(Cl)cc4)C3)cc2[nH]1` (configuration not stated) was “inactive”; that for `O=C(N/N=C/c1ccc([N+](=O)[O-])o1)c1cn(-c2ccccc2)nc1-c1ccc(F)cc1` was 7.31 µM (active); that for `Nc1nc(SCC(=O)Nc2ccc(Cl)c([N+](=O)[O-])c2)n[nH]1` was “inactive”.
Consider `COc1ccc(NC(=O)CN2CCN(S(=O)(=O)c3ccc(F)cc3)CC2)cc1Cl`, for which the Potency entry was “inactive”.
The value for `COCCCn1c(=O)/c(=C/c2ccccc2OC(C)C)s/c1=C(\C#N)C(=O)Nc1ccc(C(=O)O)cc1` was 20.6 µM (active); that for `O=C(CSc1nc2c(c(=O)[nH]1)CN(Cc1ccc(F)cc1)CC2)Nc1ccccc1Cl` was “inactive”.
